# Source: PubChem
# IL-1B inflam inh: inhibitors of inflammasome signaling (IL-1 beta secretion) | THP-1 LPS/ATP IL-1B secretion, AlphaLISA, 16 h; active compounds read low | activity change, % at 57.5 µM | actives 4.7% (n = 360,000) | AID 743279; in the data active means activity change below about -50%; inconclusive means mostly about -30% to -49%; further: on the % scale 0 is the no-effect control and ±100 the full control effect
#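 Secreted IL-1B measured by AlphaLISA bead assay after 16 h compound exposure of THP-1 cells; compounds (final up to 57.5 uM) added 1 h before LPS (250 ng/mL) and ATP (1.25 mM) stimulation; lower signal means less secretion.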
# HepG2 viability: kills HepG2 cells in TGF-b inhibitor counter-screen; HepG2 CAGA-GFP viability, ATP luminescence, 18 h; Potency, µM (doses to about 46.1 µM), for the others: top-dose activity change, negative = cytotoxicity, usual class: cytotoxic; actives 0.76% (n = 410,000); further: potency means the concentration at half of the fitted maximal effect
#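 HepG2 CAGA-GFP cells (1000/well, DMEM with 1% FBS) received compound, then TGF-beta at 500 pg/mL final, and were incubated 18 hours at 37 degrees C. Viability was read by CellTiter-Glo luminescence. Media-only wells were set as complete cell-killing and DMSO as no toxicity.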
# TGFb SMAD3 inh: inhibitors of TGF-b signaling | AID 588855 | Potency, µM (highest dose often 46.1 µM), inactives show at the highest dose activity, negative = inhibition, usual class: inhibitors | actives 1.2% (n = 410,000) | HepG2 CAGA-GFP TGF-b/SMAD3 reporter, GFP fluorescence, 18 h; TGF-beta stimulated, 500 pg/mL final; further: potency means the concentration at half of the fitted maximal effect; on the % scale 0 is the no-effect control and ±100 the full control effect; nearly all actives have a fitted effect of over 65% in size
#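 HEPG2 CAGA-GFP reporter cells (1000/well, DMEM with 1% FBS) received compounds, then recombinant TGF-beta at 500 pg/mL final for 18 hours at 37 degrees C. Per-cell GFP summed per well was normalised to unstimulated and stimulated DMSO controls before curve fitting.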
# ATXN2 expr inh: inhibitors of ATXN2 expression | HEK-293 ATXN2-luciferase reporter, luminescence, 24 h | Potency, µM (titrated, usually from 57 µM), for inactives: at the top dose activity change, negative = inhibition, usual class: inhibitors | actives 0.72% (n = 360,000) | AID 1745845; further: potency means the concentration at half of the fitted maximal effect; on the % scale 0 is the no-effect control and ±100 the full control effect; nearly all actives have a fitted effect of over 55% in size
#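 ATXN2-luciferase reporter cells (luciferase flanked by upstream and downstream ATXN2 gene portions) were treated 24 h at 37 °C with compounds at up to 57 uM. SteadyGlo luminescence gave expression; GF-AFC fluorescence gave viability.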
# ATXN viability: viability counter-screen for ATXN expression inhibitors | S2 cells (HEK-293 line with an ATXN2-luciferase reporter) viability, CellTiter-Fluor protease fluorescence, 24 h | Potency, µM (series often up to 56.7 µM), most hits filed as cytotoxic | actives 0.49% (n = 400,000) | AID 651635; further: potency means the concentration at half of the fitted maximal effect; nearly all actives have a fitted effect of over 40% in size
# * hit, by the source's call; i = inactive; u = inconclusive; x = not tested or not shown; [ ] = dose if it differs, or a comment. Rows were chosen to be rich in hits. Some 5.7% of all compounds tested hit in one or more screens of this group. Unless noted, the call rests on the fitted dose curve; in most records, active means well fitted curve in the direction sought with a large enough effect; inconclusive means small, poorly fitted or top-dose-only effect, or another doubt; inactive means no such curve, though single readings can be large; an effect the other way counts as inactive or inconclusive.
SMILES,IL-1B inflam inh,HepG2 viability,TGFb SMAD3 inh,ATXN2 expr inh,ATXN viability
CCc1ccccc1N(CC)C(=O)c1c(C)oc2ncnc(N3CCOCC3)c12,x,-2%,-5%,x,x
CSc1ccc(NC(=O)N2CCC(C(=O)c3ccc(F)cc3)CC2)cc1,-69*,-21%,-23%,-12%,i
CCOc1ccc2nc(N3CCCC(C(=O)NCCCN4CCOCC4)C3)sc2c1 (centres undefined),-27,-17%,-3%,0%,i
Cc1ccccc1NC(=O)N1CCc2cc(S(=O)(=O)N3CCC(C)CC3)ccc21,x,3%,x,x,x
CCOC(=O)[C@]12Cc3c(cc(OC)c(OC)c3OC)[C@H]1N(Cc1ccccc1)C(=O)c1cc(OC)ccc12,x,x,x,20µM*,11µM*
O=C1N/C(=C/c2ccc(N3CCOCC3)o2)C(=O)N1c1cccc(Cl)c1,u,-54%,10µM*,-33%,i
CC(=O)OCCNc1cc(Sc2nc3ccccc3[nH]2)c2nonc2c1[N+](=O)[O-],-101*,-32%,u,-88%,u
Cc1cc(C)cc(NC(=O)C2CCN(S(=O)(=O)c3c(C)noc3/C=C/c3ccco3)CC2)c1,x,-10%,-21%,x,x
Cc1csc(CN(C)C(=O)c2sc3ncnc(NCC4CCCO4)c3c2C)n1 (centres undefined),x,x,x,x,i
CC1C(=O)C(C)C(c2ccc(Br)cc2)NC1c1ccc(Br)cc1 (centres undefined),-12,-2%,-21%,x,u
CCOC(=O)c1c(-c2ccc(C)cc2)csc1/N=C/N(C)C,-11,1%,-2%,x,i
Clc1ccccc1/C=C/c1nc(-c2ccccn2)no1,-13,-24%,28%,5µM*,i
O=C(NC1CCOCC1)c1ccc(-c2cc(-c3cn[nH]c3-c3ccccn3)ccn2)cc1,x,x,x,-26%,x
Cc1cc(C(=O)C(C)Sc2cccc[n+]2[O-])c(C)n1-c1ccc(Cl)cc1 (centres undefined),-101*,5%,17%,-1%,i
O=C(NC1CCCCC1)C(c1ccccc1)N(Cc1ccc2c(c1)OCO2)C(=O)c1cnsn1 (centres undefined),-61*,-3%,-1%,-31%,i
CC(=O)Nc1ccccc1OCCOc1ccc(Br)cc1,-97*,6%,-16%,-30%,i
Cc1cccc(-c2nnc(SCCC(=O)N3CCOCC3)o2)c1,-2,3%,0%,-20%,i
CCCc1ncc(C(=O)O)s1,x,x,x,13%,i
ClC(Cl)(Cl)c1nc2ccccc2n2nncc12,-105*,20µM*,16µM*,13µM*,u
CCOC(=O)/C(C#N)=C1/C=CN(C)C(C)=N1,16,2%,15%,1%,i
S=C1NC2=C(CCCC2=C2SCCS2)C(c2ccccc2)N1 (centres undefined),-84*,-13%,0%,-2%,i
CCOC(=O)Cn1c(=O)n(C2CCCCC2)c2nc(-c3ccc(CC)cc3)nc(C(N)=O)c21,x,-4%,10%,11%,i
Cc1nn(C)cc1/C=C/C(=O)c1ccccc1,u,-35%,26%,125%,i
CCOc1ccc(NC(=O)CN(C)C(=O)CSCc2cccc(C)c2)cc1OCC,-1,-2%,-8%,-7%,i
CCCCn1c(/C=C/c2ccco2)nc2ccccc21,0,5%,-13%,1%,i
SMILES,IL-1B inflam inh,HepG2 viability,TGFb SMAD3 inh,ATXN2 expr inh,ATXN viability
O=C(Nc1nc(-c2ccccc2)cs1)c1ccco1,-59*,-23%,-24%,36%,i
CCc1nc2ccc(C(=O)Nc3cc(-c4ccccc4)ccc3OC)cn2c1N(CC)Cc1cccc(Br)c1,u,-20%,-9%,4%,u
C[C@H]1C(=O)N(S(=O)(=O)c2ccccc2[N+](=O)[O-])[C@H]1c1ccc(-c2ccccc2)cc1,x,3%,-9%,x,x
c1cncc(-c2nc(NCCCN3CCOCC3)c3c4c(sc3n2)CCC4)c1,-129*,-2%,-29%,x,i
CCOc1cc(/C=C/C(=O)c2ccc(OC)c(CN3CCOCC3)c2)cc(Br)c1O,-96*,2%,20%,u,i
CC12CCC(=O)C=C1CCC1C2CCC2(C)C(c3csc(N)n3)CCC12 (centres undefined),-82*,8%,13µM*,u,u
COc1cc(-c2ccc(Cl)cn2)cc2c1OCCN(S(=O)(=O)C[C@]13CC[C@H](CC1=O)C3(C)C)C2,x,x,x,x,i
CNC(=O)COC(=O)c1ccccc1C(=O)c1ccc(Cl)c([N+](=O)[O-])c1,-107*,-15%,-24%,x,10µM*
CC1=NOC(=O)/C1=C\c1ccc(-c2ccc(Cl)cc2Cl)o1,-62*,-28%,-10%,u,x
Cc1cc(NCCCn2ccnc2)n2nc(-c3ccc(F)cc3)cc2n1,-61*,-36%,-21%,19%,i
O=C(Nc1ccccc1C(=O)N/N=C/c1ccc(O)cc1)c1ccccc1,26,-102%,-6%,x,i
COc1ccccc1-n1c(-c2ccccc2)c[nH]c1=S,41,-10%,-8%,-21%,u
COC(=O)[C@]1(CC(C)C)N[C@H](c2ccc(-c3ccc(F)cc3)cc2)[C@@H]2C(=O)N(C)C(=O)[C@@H]21,-23,-21%,0%,u,u
Cc1cccc(C)c1NC(=O)c1ccc2nc(CCc3ccccc3)oc2c1,x,-44%,u,u,u
O=C(CCCn1c(=O)[nH]c2ccc(Br)cc2c1=O)N1CCN(c2cccc(Cl)c2)CC1,x,-28%,5µM*,-28%,i
Nc1ccc2cc3ccc(N)cc3nc2c1,x,x,x,2.5µM*,u
CN(C)c1ccc(/C=C/c2cccc3cc4ccccc4nc23)cc1,x,14µM*,1.6µM*,x,x
Cc1ccc(CC(=O)Nc2ccc([N+](=O)[O-])cc2C)cc1,-57*,0%,-14%,-13%,u
Nc1cccc[n+]1C(c1ccnc2ccccc12)[n+]1ccccc1N,x,-3%,u,x,x
CCCCNS(=O)(=O)c1cc(-c2nn(C)c(=O)c3ccccc23)ccc1C,-65*,-1%,0%,-12%,i
CCOc1cc(CN2CCC(CO)(Cc3cccc(C(F)(F)F)c3)CC2)ccc1OC,-74*,-85%,u,-17%[2.22 µM],u
COc1ccc(/C=C/c2cc(-c3ccc(C)cc3)o[n+]2C)cc1,-120*,-51%,10µM*,u,u
CC1=C(C(=O)N2CCCCC2)C(c2ccc(Cl)cc2)n2c(nc3ccccc32)N1 (centres undefined),x,15%,-13%,-1%,i
CCOC(=O)C1=C(O)c2ccccc2C(=O)/C1=C\c1ccc(CC)cc1,u,-53%,-6%,u,u
